KB-V1 MDR tox: KB-V1 MDR subline cytotoxicity; KB-V1 MDR cells viability, CellTiter-Glo, 72 h; Potency, µM (doses to about 46.1 µM), actives largely listed as cytotoxic; actives 3.4% (n = 400,000); note: % is set by controls: 0 for no effect and ±100 for the full control effect; nearly all actives have a fitted effect of over 60% in size
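Cytotoxicity toward P-gp-expressing KB-V1 cells was determined as loss of CellTiter-Glo luminescence after 72 h at 37 degrees C. Compounds were tested in quantitative HTS format across a concentration range, with curves fitted to normalized data.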
MCF10A rerep: induces DNA re-replication in MCF 10a normal breast cells; Potency, µM (titrated, usually from 46.1 µM), for inactives: top-dose activity, positive = re-replication, actives largely listed as activators; actives 2.9% (n = 350,000); MCF 10A DNA re-replication, Hoechst nuclear intensity, 48 h; note: % of control where 0% means no effect; nearly all actives have a fitted effect of over 50% in size
RORg inh: blocks mouse ROR gamma transcriptional activity | actives 5.4% (n = 310,000) | P51450 | Potency, µM (doses to about 53.6 µM), inactives show at the top dose activity change, negative = inhibition, hits mostly inhibitors | Drosophila S2 Gal4-RORgamma UAS-luciferase reporter, 20 h; note: % is set by controls: 0 for no effect and ±100 for the full control effect; nearly all actives have a fitted effect of over 60% in size
Target sequence (P51450 whole entry, looked up, the tested form may be a part): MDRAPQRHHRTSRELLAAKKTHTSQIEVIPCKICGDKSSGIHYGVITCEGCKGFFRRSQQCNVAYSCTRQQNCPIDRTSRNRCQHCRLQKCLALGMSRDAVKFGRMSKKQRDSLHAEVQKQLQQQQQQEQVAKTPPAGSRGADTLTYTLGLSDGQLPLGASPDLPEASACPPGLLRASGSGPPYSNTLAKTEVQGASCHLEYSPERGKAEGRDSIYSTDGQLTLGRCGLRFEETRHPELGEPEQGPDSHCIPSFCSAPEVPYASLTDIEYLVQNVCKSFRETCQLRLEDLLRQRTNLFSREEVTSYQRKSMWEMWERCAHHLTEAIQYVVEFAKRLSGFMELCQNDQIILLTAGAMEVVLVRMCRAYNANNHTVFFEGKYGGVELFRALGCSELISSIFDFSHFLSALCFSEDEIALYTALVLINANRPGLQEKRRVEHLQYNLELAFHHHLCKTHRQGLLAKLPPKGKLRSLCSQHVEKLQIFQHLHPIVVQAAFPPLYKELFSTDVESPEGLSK
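Stable Schneider cell line, Gal4 DNA-binding domain fused to ROR gamma, UAS-luciferase. Cmpd 1 hr RT → CuSO4 700 uM final → 20 hr RT → luciferase reagent 10 min → luminescence.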
SW480 rereplic: induces DNA re-replication in SW480 colon adenocarcinoma cells; actives 1.8% (n = 340,000); SW480 DNA re-replication, Hoechst DNA content imaging, 48 h; AID 624297; Potency, µM (series often up to 46.1 µM), without a hit: top-dose re-replication activation, actives largely listed as activators; note: % of control where 0% means no effect; nearly all actives have a fitted effect of over 55% in size
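250 cells/well; 23 nL cpd via pin tool; 48 hr, 37 C, 5% CO2; Hoechst 40 min; imager read of total nuclear intensity, ex 405/em 500-530 nm.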
VP16 counter: Gal4-VP16 reporter inhibition counter-screen | Drosophila S2 Gal4-VP16 UAS-luciferase, luminescence, 20 h | AID 2546 | Potency, µM (titrated, usually from 53.6 µM), without a hit: at the highest dose activity, negative = inhibition, hits mostly inhibitors | actives 3.5% (n = 310,000);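 note: Gal4-VP16 expression switched on by copper sulfate through the metallothionein promoter; % is set by controls: 0 for no effect and ±100 for the full control effect; nearly all actives have a fitted effect of over 50% in size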
KB-3-1 tox: kills parental KB-3-1 adenocarcinoma cells; KB-3-1 viability, CellTiter-Glo ATP luminescence, 72 h; Potency, µM (top dose mostly 46.1 µM), usual class: cytotoxic; actives 1.4% (n = 400,000); AID 1347075; note: % is set by controls: 0 for no effect and ±100 for the full control effect; nearly all actives have a fitted effect of over 60% in size
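Parental KB-3-1 adenocarcinoma cells in phenol-red-free DMEM with 10% FBS were pin-treated with compounds at several concentrations, incubated 72 h at 37 °C, and viability read by CellTiter-Glo luminescence; concentration-effect curves were fitted after normalization.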
Active calls of the source: *. Most compounds without a hit are left out; they make up all but 10% or so of the library. Calls come from the whole dose curve; as a rule, active = well fitted curve in the direction sought with a large enough effect; inconclusive = small, poorly fitted or top-dose-only effect, or another doubt; inactive = no such curve, though single readings can be large; an effect the other way counts as inactive or inconclusive. Potency is the fitted concentration of half-maximal effect.

`Cc1ccc(Cl)cc1NC(=O)N(Cc1ccc2c(c1)OCO2)C1CCN(Cc2ccccc2)CC1` gave KB-V1 MDR tox inconclusive and KB-3-1 tox inactive.
For Cc1nn(Cc2ccccc2)c(C)c1C(=O)OCC(=O)Nc1ccccc1SCC#N the results were KB-V1 MDR tox 7.3µM*, MCF10A rerep -1%, RORg inh 26%, SW480 rereplic -4%, VP16 counter 8% and KB-3-1 tox inactive.
For Nc1ccccc1 the results were RORg inh -2% and VP16 counter 1%.
`CC[C@@]1(O)C(=O)OCc2c1cc1n(c2=O)Cc2cc3c(N)cccc3nc2-1` gave KB-V1 MDR tox inactive, MCF10A rerep -65%, RORg inh 0.02µM*, SW480 rereplic 1%, VP16 counter 0.35µM* and KB-3-1 tox inconclusive.
Screening C[C@]12CC[C@H](N)CC1=CCC1C2CC[C@@]2(C)C1CC[C@@H]2O (stereo partly drawn) returned KB-V1 MDR tox inactive, MCF10A rerep inconclusive, SW480 rereplic 18µM* and KB-3-1 tox inactive.
Cc1cc(N(CCCl)CCCl)ccc1/C=N/NC(=O)c1ccco1 was read as KB-V1 MDR tox inactive, MCF10A rerep inconclusive, RORg inh 25%, SW480 rereplic inconclusive, VP16 counter -5% and KB-3-1 tox inconclusive.
CCCCN1C(=O)NC(=O)C2(Cc3c(nc4c(C)cccn4c3=O)N3CCc4ccccc4C32)C1=O (stereo not drawn) was read as KB-V1 MDR tox 15µM*, MCF10A rerep inconclusive, RORg inh 3%, SW480 rereplic inconclusive, VP16 counter inconclusive and KB-3-1 tox inactive.
For COc1cc2c(cc1OC)C1C(=O)c3c(cc4c(c3O)C=CC(C)(C)O4)OC1CO2 (stereo not drawn) the results were RORg inh 2.8µM* and VP16 counter 1µM*.
`C[N+]12CCC(CC1)C(=C(c1ccccc1)c1ccccc1)C2` gave KB-V1 MDR tox inactive, MCF10A rerep 1%, RORg inh 16%, SW480 rereplic 0%, VP16 counter -7% and KB-3-1 tox inconclusive.
Screening O=C(c1ccco1)N1CCC[C@@]2(CCN(Cc3ccncc3)C2)C1 returned RORg inh 1% and VP16 counter 9%.
C[C@]12CC[C@@H](O)CC1=CCC1C2CC[C@@]2(C)C1CC[C@@H]2N (stereo partly drawn) was read as KB-V1 MDR tox inactive, MCF10A rerep inconclusive, SW480 rereplic inconclusive and KB-3-1 tox inactive.
For NC(=O)C[N+]1(CC#CC(O)(c2ccccc2)c2ccccc2)CCCC1 the results were KB-V1 MDR tox inactive, MCF10A rerep inconclusive, RORg inh 0%, SW480 rereplic -3%, VP16 counter 8% and KB-3-1 tox inactive.
Screening O=C(CCCc1nc(-c2ccc(Cl)cc2)no1)NCC1CCCO1 (stereo not drawn) returned KB-V1 MDR tox 13µM*, MCF10A rerep 16%, RORg inh 4%, SW480 rereplic -17%, VP16 counter 13µM* and KB-3-1 tox 10µM*.
Clc1ccc(-c2nc3ccc(Cl)cn3c2CN2CCCCC2)cc1 was read as KB-V1 MDR tox inactive, MCF10A rerep inconclusive, RORg inh 5µM*, SW480 rereplic -4%, VP16 counter -23% and KB-3-1 tox inconclusive.
Cc1ccc2c(c1)C1CN(C)CCC1N2C(=O)c1cccnc1Cl (stereo not drawn) was read as KB-V1 MDR tox inactive, MCF10A rerep -3%, RORg inh 0%, SW480 rereplic -5%, VP16 counter -5% and KB-3-1 tox inactive.
Screening CN1CC[C@@]2(c3cccc(O)c3)Cc3nc4ccccc4cc3C[C@H]2C1 returned RORg inh -17% and VP16 counter -11%.
COc1ccc(OCCn2cc(/C=C(\C#N)C(=O)NCc3ccco3)c3ccccc32)cc1 was read as KB-V1 MDR tox inactive, MCF10A rerep inconclusive, RORg inh -41%, SW480 rereplic inconclusive, VP16 counter 3.5µM* and KB-3-1 tox inactive.
